From the supplement of paper PMC13380429
Unmarked numbers belong to inactive results.

System: Vero E6 infected with SARS-CoV-2
Assay: inhibition of SARS-CoV-2 cytopathic effect; higher = more antiviral protection, active = above 15
Conditions: 48 h

| SMILES | inhibition of SARS-CoV-2 cytopathic effect (1 nM) | inhibition of SARS-CoV-2 cytopathic effect (8.33 nM) | inhibition of SARS-CoV-2 cytopathic effect (100 nM) | inhibition of SARS-CoV-2 cytopathic effect (833.33 nM) | inhibition of SARS-CoV-2 cytopathic effect (10000 nM) |
| --- | --- | --- | --- | --- | --- |
| Cc1ccc(-c2ncc(Cl)cc2-c2ccc(S(C)(=O)=O)cc2)cn1 [etoricoxib] | 2.49% | 0.25% | -0.65% | -1.22% | -1.11% |
| N=C(N)NCCC[C@@H](NC(=O)[C@@H]1CCCN1C(=O)[C@@H]1CSSCCC(=O)N[C@@H](Cc2ccc(O)cc2)C(=O)N[C@@H](Cc2ccccc2)C(=O)N[C@@H](CCC(N)=O)C(=O)N[C@@H](CC(N)=O)C(=O)N1)C(=O)NCC(N)=O [desmopressin-acetate] | -0.33% | -2.9% | 0.69% | 0.25% | 0.02% |
| CC(Cc1ccccc1)NCCC(c1ccccc1)c1ccccc1 (stereo not given) [prenylamine] | 1.32% | -1.92% | -0.65% | -1.29% | 23.1% (active) |
| COc1cc2c(cc1OC)-c1c(C)c3ccc(OC)c(OC)c3c[n+]1CC2 [dehydrocorydaline] | -0.53% | 0.34% | -1% | -1.37% | 0.05% |
| CCCn1c(=O)[nH]c(=O)c2nc[nH]c21 [enprofylline] | 0.79% | 0.93% | 1.89% | 1.3% | 4.03% |
| CC(C)/N=c1\cc2n(-c3ccc(Cl)cc3)c3ccccc3nc-2cc1Nc1ccc(Cl)cc1 [clofazimine] | -2.49% | 0.21% | -2.66% | 6.27% | -0.63% |
| O=C1C[C@@H]2OCC=C3CN4CC[C@]56c7ccccc7N1[C@H]5[C@H]2[C@H]3C[C@H]46 [strychnine] | -0.53% | 0.64% | 5.93% | 3.93% | 1.26% |
| CCOc1cc(C=O)ccc1O [ethyl-vanillin] | -2.26% | 2.03% | -1.95% | -0.96% | -1.21% |
| CC(C)(O)[C@@H]1[C@H]2OC(=O)[C@@H]1[C@]1(O)C[C@H]3O[C@]34C(=O)O[C@H]2[C@]14C [picrotin] | -0.34% | 1.31% | 1.26% | -0.13% | 3.22% |
| O=c1[nH]cnc2c1ncn2[C@H]1CC[C@@H](CO)O1 [didanosine] | 0.07% | -2.03% | 2.16% | 3.97% | -1.54% |
| CNS(=O)(=O)Nc1nccc(Cc2c(C)c3ccc(Oc4ncccn4)cc3oc2=O)c1F | -0.25% | -3.18% | -10.4% | -17.5% | -15.7% |
| COc1cc2c(cc1-c1c(C)noc1C)ncc1[nH]c(=O)n([C@H](C)c3ccccn3)c12 | -7.87% | -7.32% | -3.13% | 1.38% | -8.07% |
| CC(=O)OCC(=O)[C@@]1(O)CC[C@H]2[C@@H]3CCC4=CC(=O)C=C[C@]4(C)[C@@]3(F)[C@@H](O)C[C@@]21C [isoflupredone-acetate] | 2.83% | 2.61% | 0.09% | 1.17% | 1.02% |
| C[C@@H](NCc1cc(Br)cc2nc(O)c(O)nc12)P(=O)(O)O | -0.47% | 3.65% | -0.39% | -1.72% | -3.97% |
| C#CCN1C(C)=C(C(=O)OC)C(c2cccc([N+](=O)[O-])c2)C(C(=O)OCC)=C1C (stereo not given) | 0.91% | 2.53% | 0.36% | 3.36% | 6.77% |
| O=c1ccc2ccc(O)c(O)c2o1 [daphnetin] | -1.96% | 2.35% | -2.13% | 4.54% | 2.15% |
| O=C1CCC[C@@H]2[C@H]3C[C@@H](CN12)[C@@H]1CCCCN1C3 [lupanine] | 2.64% | 9.38% | 5.68% | 1.8% | -0.17% |
| C=CCNC(=O)c1cc([N+](=O)[O-])cc2c(=O)[nH]c(Nc3ccc(Cl)c(Cl)c3)nc12 | 0.56% | 4.08% | -1.8% | 9.51% | 1.19% |
| O=C1c2cccnc2OC[C@@H]2CCCN12 | 0.83% | 1.33% | 0.65% | 0.64% | -2.21% |

| SMILES | inhibition of SARS-CoV-2 cytopathic effect (1 nM) | inhibition of SARS-CoV-2 cytopathic effect (8.33 nM) | inhibition of SARS-CoV-2 cytopathic effect (100 nM) | inhibition of SARS-CoV-2 cytopathic effect (833.33 nM) | inhibition of SARS-CoV-2 cytopathic effect (10000 nM) |
| --- | --- | --- | --- | --- | --- |
| CN(C)CCOc1ccc(-c2nc(-c3ccncc3)c(-c3ccc4c(c3)CC/C4=N\O)[nH]2)cc1 | -0.13% | -0.36% | 2.34% | -0.51% | 6.82% |
| O=S(=O)(N[C@H]1CC[C@@](c2cc(F)ccc2F)(S(=O)(=O)c2ccc(Cl)cc2)CC1)C(F)(F)F | 2.61% | 4.08% | -0.09% | -2.63% | -2.01% |
| Fc1ccc(-c2c3cccc(C(F)(F)F)c3nn2Cc2ccc(F)cc2Cl)cc1 | -0.96% | -3.42% | 2.69% | -1.23% | 2.25% |
| Cc1ccccc1N1CCN(S(=O)(=O)C[C@]23CC[C@H](C[C@@H]2NC(=O)[C@@H](N)CCS(C)(=O)=O)C3(C)C)CC1 | 0.06% | 2.09% | 2.92% | 1.11% | 0.11% |
| O=C(O)c1ccc(-n2nc(-c3ccccc3O)nc2-c2ccccc2O)cc1 [deferasirox] | -0.67% | -4.22% | -1.32% | -1.58% | 0.43% |
| CC(=O)c1ccc2c(c1)N(CCCN1CCC(CCO)CC1)c1ccccc1S2 [piperacetazine] | 4.15% | 4.04% | 1.55% | 0.28% | 3.14% |
| CCN1CCN(Cc2ccc(-c3cc4c(N[C@H](C)c5ccccc5)ncnc4[nH]3)cc2)CC1 | 1.55% | 0.57% | -1.71% | -10.4% | -16% |
| COc1ccc(-c2ccc(=N)n(CCCC(=O)O)n2)cc1 [gabazine] | 0.8% | 2.86% | 5.99% | -1.31% | -0.62% |
| CCC(CC)O[C@@H]1C=C(C(=O)O)C[C@H](N)[C@H]1NC(C)=O [oseltamivir-carboxylate] | -1.71% | 0.87% | 0.49% | 1.32% | -0.82% |
| CSCC1CN(/N=C/c2ccc([N+](=O)[O-])o2)C(=O)O1 (stereo not given) [inimur] | -1.14% | -0.35% | 2.9% | 1.93% | 0.52% |
| Cc1ccc(=O)n(-c2ccc(O)cc2)c1 | -3.24% | -0.95% | 1.12% | 2.81% | 1.12% |
| CCC(=N\O)/C(C)=C/c1ccc(F)cc1 | -0.84% | -0.21% | 0.55% | -0.42% | -0.21% |
| N#Cc1c(N(CC(=O)O)CC(=O)O)sc(C(=O)O)c1CC(=O)O [Strontium Ranelate] | 1.28% | 2.01% | 0.58% | 5.99% | 1.75% |
| COc1cccc(OC)c1-c1cc(C(=O)N[C@@H](CC(C)C)C(=O)O)nn1-c1ccnc2cc(Cl)ccc12 | 2.48% | 1.4% | -0.45% | -0.64% | -0.46% |
| CN[C@@H]1[C@@H](O[C@H]2O[C@H](CO)[C@@H](N)[C@H](O)[C@H]2O)O[C@H]2C[C@@H](N)[C@@H](O[C@H]3[C@H](O)[C@@H](O)[C@H](N)C[C@@H]3N)O[C@@H]2[C@@H]1O [apramycin] | -4.27% | -2.53% | -2.38% | 0.37% | 0.71% |
| C[C@]12CC[C@@H]3c4ccc(OC(=O)N(CCCl)CCCl)cc4CC[C@H]3[C@@H]1CC[C@@H]2OP(=O)(O)O [estramustine-phosphate] | -1.79% | 0.03% | -0.34% | -1.57% | -2.26% |
| COc1cc(C[C@H]2C(=O)OC[C@@H]2Cc2ccc(OC)c(OC)c2)ccc1O [arctigenin] | -2.79% | 0.36% | -2.78% | 0.01% | 2.1% |
| COc1c(C)c2c(c(O)c1C/C=C(\C)CCC(=O)OCCN1CCOCC1)C(=O)OC2 [mycophenolate-mofetil] | -1.57% | 0.08% | 0.94% | -5.7% | 16.8% (active) |
| CCc1cccc2c3c([nH]c12)C(CC)(CC(=O)O)OCC3 (stereo not given) [etodolac] | -3.24% | -2.14% | -2.22% | -1.67% | -0.69% |
